Measured values: the supplement of paper PMC8975748
Structures can show the parent of a compound that is named as a salt.

Test system: Saccharomyces cerevisiae BY4741 SeMeCo community
Test: z-score of prototroph abundance vs DMSO median; higher = larger share of this subpopulation than in DMSO controls
Conditions: 10 µM; 24 h; SM minimal medium; subpopulation (auxotrophy): Prototroph
How it was run: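 Cells of a Saccharomyces cerevisiae BY4741 community, carrying four plasmids that each restored one auxotrophy and encoded a distinct fluorescent protein, were pre-grown overnight to OD600 1.0 and diluted to 0.3. A 70 µl volume was added to 384-well plates acoustically predosed with library drugs (10 µM final) and grown 24 h in minimal SM medium. After paraformaldehyde fixation, automated confocal microscopy was used, with single-auxotroph fluorescent strains for thresholds and autofluorescence correction. The abundance of each subpopulation was scored as a z-score against the vehicle-well median.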

Compound	z-score of prototroph abundance
COC(=O)C1=C(C)NC(C)=C(C(=O)OC(C)(C)CN(C)CCC(c2ccccc2)c2ccccc2)C1c1cccc([N+](=O)[O-])c1 (stereo not given) [Lercanidipine hydrochloride]	-0.42
O=c1[nH]c2ccccc2n1CCN1CCN(c2cccc(C(F)(F)F)c2)CC1 [Flibanserin]	0.65
NC1CCN(c2nc3c(cc2F)c(=O)c(C(=O)O)cn3-c2ccc(F)cc2F)C1 (stereo not given) [Tosufloxacin p-Toluenesulfonate Hydrate]	0.74
CC1(C)S[C@@H]2[C@H](NC(=O)[C@H](NC(=O)N3CCNC3=O)c3ccccc3)C(=O)N2[C@H]1C(=O)O [Azlocillin sodium salt]	0.68
CCN(CC)CCOC(=O)c1ccc(N)cc1Cl [Chloroprocaine HCl]	-0.55
